Only some compounds are listed: those with a hit (about 3.6% of all), similar ones and a draw of the others.
mHTT CaM bind: mutant huntingtin-calmodulin interaction inhibitors – biochemical, AlphaScreen, primary screen. AlphaScreen His-mHTT/GST-CaM binding, luminescence. inhibition, % at 15 µM. 190,000 tested, 3.6% active;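 note: 0% = both proteins with DMSO and 100% = one protein alone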
Pf apPOL block: Pf-apPOL inhibitors, biochemical, fluorescence; Plasmodium falciparum apicoplast DNA polymerase (apPOL); Recombinant Pf-apPOL, molecular beacon fluorescence, 1.5 h; inhibition, % at 10 µM; 210,000 tested, 0.25% active
* hit, by the source's call; . = no result shown. Cut-off read from the data, not from the text of the source: active = inhibition above about 50%; inactive = the rest.

SMILES	mHTT CaM bind	Pf apPOL block
CC(=O)Nc1ccc2nc(-c3ccc(-c4nc5ccc(NC(C)=O)cc5[nH]4)cc3)[nH]c2c1	.	35
O=C(Cc1ccccc1)Nc1ccc(N2CCCC2)cc1	92*	-10
COc1ccc(N2C(=O)c3ccc(C(=O)c4ccccc4)cc3C2=O)cc1	-12	-4
C[n+]1ccc(/C=C/c2ccccc2F)c2ccccc21	6	-4
O=S(=O)(NCCCc1nc2ccccc2[nH]1)c1ccc(Cl)cc1	-2	-7
Cc1cccc(N=Cc2nc(-c3ccccc3)oc2O)n1	-1	11
Cc1nc2nc(SCC(=O)NCc3ccccc3)nn2c(C)c1Cc1ccccc1	31	-13
Cc1cccc(C2=NN(c3ccc(Br)cc3)[C@@H](C(=O)N3CCOC3=O)[C@@H]2C)c1	3	9
CCN1c2cc(C)ccc2-n2cccc2C12CCN(C(=O)Nc1ccccc1OC)CC2	66*	-1
O=C1NC(=Nc2ccccc2Cl)S/C1=C/c1ccc(F)cc1	76*	-4
CCn1c(N2CCCC(C(=O)Nc3ccc(C(C)C)cc3)C2)cc(=O)n(C)c1=O (stereo unspecified)	11	-10
CCOc1ccc(NC(=O)c2ccncc2)c([N+](=O)[O-])c1	2	-1
O=C(Nc1nc(-c2ccc(Br)cc2)cs1)c1ncn[nH]1	100*	-6
O=c1c(-c2ccccc2)c1-c1ccccc1	.	-14
O=C(CSc1nc2[nH]ncc2c(=O)n1-c1cccc(Cl)c1)Nc1cccc(Cl)c1	32	-12
Cc1cccc(NC(NC(=O)N(C)C)C(Cl)(Cl)Cl)c1 (stereo unspecified)	5	-3
CC1(C)CC(=O)C2=C(C1)N(c1ccc(Br)cc1F)C(N)=C(C#N)C2c1cccs1 (stereo unspecified)	52*	6
Cc1ccc2[nH]c3c(cc(NCCCO)c4c(=O)c5ccccc5c(=O)c43)oc2c1	60*	-6
COc1ccc2cc3cc(C(=O)Nc4cc(Cl)ccc4OC)sc3nc2c1	6	-2
COc1cccc(C(=O)N2CCC(c3cnn(-c4cccc(F)c4)c3)CC2)c1	-3	0
CCOC(=O)Oc1cc2oc(=O)sc2cc1Br	22	7
COc1ccc(CCC(C)Nc2ccc(OC)cc2OC)cc1 (stereo unspecified)	85*	0
Oc1ccc(Cl)cc1C1=NNC(c2ccc3c(c2)OCCO3)C1 (stereo unspecified)	63*	-3
O=c1[nH]c2c(s1)C(c1cccnc1)C1C3CCC(C3)C1S2 (stereo unspecified)	-2	-4
Cc1ccc(S(=O)(=O)Nc2ccccc2-c2ccccc2)cc1	-29	-52
SMILES	mHTT CaM bind	Pf apPOL block
CC(=O)Nc1cc(C(=O)NCc2ccccc2C)c2ccc(C)nc2c1	73*	5
COc1ccc(N2CC(c3nnc(NC(=O)c4ccc(C)cc4)o3)CC2=O)cc1 (stereo unspecified)	50*	-1
CC(=O)c1ccc2c(c1)C1C=CCC1C(c1ccccc1Cl)N2 (stereo unspecified)	40	3
Cc1ccc(N2CCC(C(=O)N3CCN(C)CC3)C2=O)cc1F (stereo unspecified)	-2	-1
CCN1CCN(C(=O)C2CCc3sc(C(=O)N4CCCCCC4)cc3C2)CC1 (stereo unspecified)	5	0
CC1CCCC(Nc2ccc(N3C(=O)CCC3=O)cc2[N+](=O)[O-])C1C (stereo unspecified)	42	-16
CC(=O)c1ccc(C#N)s1	.	5
COc1ccc(C(NC(=O)CC(C)C)c2ccc3cccnc3c2O)cc1OC (stereo unspecified)	24	-9
Cc1ccc(N2C=C(C(=O)N3CCC(C)CC3)S(=O)(=O)c3ccccc32)cc1C	16	-2
O=C(COC(=O)c1cc2ccccc2o1)C1=CC2C=CC=CC2O1 (stereo unspecified)	-8	.
CCCN1C(=O)S/C(=C/c2cn(CC(=O)N3CCOCC3)c3ccccc23)C1=O	19	-2
COc1ccc(C=C2Oc3c(ccc4c3CN(Cc3ccco3)CO4)C2=O)cc1OC	58*	-29
COc1ccc(OCC(=O)NCc2nnc3n2CCCC3)cc1	-5	-2
Cc1ccc([C@H]2C[C@H](O)[C@@H](n3cc(C4CC4)nn3)CN2Cc2cccs2)cc1	100*	-4
Cn1cc2c(c1-c1ccccc1)c(=O)n(C)c(=O)n2C	-1	-4
Oc1ccc(COCc2ccccc2)c2cccnc12	99*	-4
C=CCc1cc(/C=C2/C(=O)N(c3ccccc3)N=C2C)cc(OCC)c1O	49	8
Clc1ccc2c(c1)Nc1ccccc1S2	40	.
Cn1cccc1C(=O)N1CCc2c(nc3cc(-c4ccccc4Cl)[nH]n3c2=O)C1	48	0
COc1ccccc1NC(=O)N1CC(C)Oc2ccc(C)cc21 (stereo unspecified)	-2	-4
O=C(CN(C1CCCCC1)S(=O)(=O)c1ccc(Br)cc1)NC1CC1	1	-7
Cc1ccc(C2C3=C(CC(C)(C)CC3=O)N=C3c4ccccc4C(=O)C32)cc1 (stereo unspecified)	62*	30
C=CCn1c(=N)c(C(=O)NC2CCCC2)cc2c(=O)n3cc(C)ccc3nc21	-3	-10
CCN(CC)c1ccc(/C=C/c2[nH]c(=O)[nH]c(=O)c2[N+](=O)[O-])cc1	22	1
CCc1ccccc1NCN1C(=O)c2ccccc2C1=O	21	6
SMILES	mHTT CaM bind	Pf apPOL block
CC1=C(C(=O)Nc2ccc(Cl)cc2)C(c2cccc(F)c2)n2nnnc2N1 (stereo unspecified)	20	6
Cc1sc(NC(=O)c2nc3ccccc3s2)c(C#N)c1C	-1	7
O=C1c2ccccc2-c2onc3c(N4CCOCC4)ccc1c23	12	49
CCC(=O)N(C)CC(=O)N1N=C(c2ccc(F)cc2)CC1c1ccc(F)cc1 (stereo unspecified)	66*	0
Nc1c(C(=O)Nc2nccs2)sc2nc3c(cc12)CCC3	26	-9
Cn1c(=O)c2c(-c3ccccc3)n(Cc3ccccc3)cc2n(C)c1=O	18	-9
O=C(Nc1cccc(N=Cc2cc(Br)ccc2O)c1)c1ccco1	26	-8
O=C(NCc1ccc(F)cc1)c1cc2sccc2n1CC1CCCCO1 (stereo unspecified)	23	27
COc1ccccc1C1NC(=O)NC(C)=C1C(=O)Nc1ccc(F)c(F)c1 (stereo unspecified)	6	0
CCOc1cc(CNc2ccc3c(c2)CCC3)ccc1O	51*	1
Cn1ncc(N2CCCC(C(=O)Nc3ccc4c(c3)OCO4)C2)cc1=O (stereo unspecified)	72*	21
O=C(NC1CCCC1)C1CC(=O)N(CCc2c[nH]c3ccc(Cl)cc23)C1 (stereo unspecified)	65*	1
O=C1c2ccccc2C(=O)N1C1C(=O)N(c2ccc(Br)cc2)C1c1ccc(F)cc1 (stereo unspecified)	6	-2

Screens deposited in PubChem by University of Kansas High Throughput Screening Laboratory.
